Shown are actives, neighbours in structure and some others; about 10% of the full set was active somewhere.
JMJD2A Tudor: JMJD2A Tudor domain (human) inhibition. O75164. AlphaScreen JMJD2A-Tudor / H3K4me3 peptide binding. Potency, µM (titrated, usually from 114 µM), inactives show top-dose activity change, negative = inhibition, usual class: inhibitors. 4.4% of 390,000 active; also: % is scaled to controls: 0 for no effect and ±100 for the full control effect; nearly all actives have a fitted effect of over 50% in size
G9a inh: G9a (human) methyltransferase inhibition; Q96KQ7; G9a H3K9 monomethylation, AlphaScreen, 2 h; Potency, µM (highest dose often 102 µM), for inactives: top-dose activity, negative = inhibition, actives largely listed as inhibitors; 8.8% of 350,000 active; AID 504332; also: % is scaled to controls: 0 for no effect and ±100 for the full control effect; nearly all actives have a fitted effect of over 75% in size
Target sequence (Q96KQ7 913-1193 limits assumed): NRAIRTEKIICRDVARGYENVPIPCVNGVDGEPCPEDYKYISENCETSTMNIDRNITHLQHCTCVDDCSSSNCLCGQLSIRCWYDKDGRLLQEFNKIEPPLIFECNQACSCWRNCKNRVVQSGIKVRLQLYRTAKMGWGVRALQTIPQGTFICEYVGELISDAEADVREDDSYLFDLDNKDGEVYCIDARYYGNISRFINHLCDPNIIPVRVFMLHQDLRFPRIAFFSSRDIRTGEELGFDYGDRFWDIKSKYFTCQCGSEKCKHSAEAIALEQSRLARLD
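AlphaScreen read-out: biotin-H3K9 peptide (500 nM) methylation by 20 nM enzyme with 20 uM SAM, 2 h at room temperature after 15 min compound preincubation; anti-monomethyl H3K9 antibody plus donor/acceptor beads, 10 min dark.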
L3MBTL1 block: L3MBTL1 (human) inhibition; Potency, µM (highest dose often 57.1 µM), for inactives: at the highest dose activity, negative = inhibition, most hits filed as inhibitors; AlphaScreen L3MBTL1–H3K9me1 peptide binding; AID 485360; 0.66% of 230,000 active; also: % is scaled to controls: 0 for no effect and ±100 for the full control effect; nearly all actives have a fitted effect of over 60% in size
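AlphaScreen assay: L3MBTL1 (50 nM final) was preincubated 30 min at room temperature with biotinylated H3(1-15)K9me1 peptide (75 nM final), then 30 min with library compounds; streptavidin donor and nickel chelate acceptor beads (10 ug/mL final) added, 30 min dark.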
GLS inh: inhibitors of human glutaminase (GLS). O94925. GLS enzymatic activity, qHTS titration. Potency, µM (series often up to 45.5 µM), for the others: at the top dose activity change, negative = inhibition, hits mostly inhibitors. 0.21% of 410,000 active. AID 624170; also: % is scaled to controls: 0 for no effect and ±100 for the full control effect
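Human kidney-isoform GLS in 45 mM KH2PO4 pH 8.2, 0.02% Tween-20, with compound, started with 1mM L-Glutamine (added stock). Glutamate oxidase/HRP/Amplex red coupled fluorescence read at start and after 30 min at RT.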
HP1b chromo inh: inhibitors of HP1-beta chromodomain binding to methylated histone tails; P83916; AlphaScreen HP1-beta / biotin-H3K9me3 peptide binding; Potency, µM (top dose mostly 114 µM), inactives show at the top dose activity change, negative = inhibition, actives largely listed as inhibitors; 0.56% of 390,000 active; also: nearly all actives have a fitted effect of over 70% in size
Target sequence (P83916 whole entry, looked up): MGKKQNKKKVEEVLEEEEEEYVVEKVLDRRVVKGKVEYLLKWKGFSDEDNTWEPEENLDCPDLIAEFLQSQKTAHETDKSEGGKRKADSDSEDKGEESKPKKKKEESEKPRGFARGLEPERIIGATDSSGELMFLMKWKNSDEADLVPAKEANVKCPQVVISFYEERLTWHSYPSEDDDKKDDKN
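AlphaScreen: HP1-beta (50 nM) preformed 30 min with biotin-H3(1-18)K9me3 peptide (50 nM) in PBS pH 7.4, 0.01% Tween-20. Compound added for 30 min at RT, then streptavidin donor/nickel chelate acceptor beads (10 ug/mL) for 30 min.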
BAZ2B block: BAZ2B (human) inhibition | 4.4% of 360,000 active | AlphaScreen BAZ2B-H3K14Ac peptide displacement | AID 504333 | Potency, µM (highest dose often 114 µM), without a hit: at the top dose activity change, negative = inhibition, most hits filed as inhibitors | Q9UIF8; also: % is scaled to controls: 0 for no effect and ±100 for the full control effect; nearly all actives have a fitted effect of over 60% in size
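AlphaScreen displacement of biotin-H3(5-23)K14Ac peptide (50 nM final) from BAZ2B (50 nM final) in PBS pH 7.4, 0.01% Tween-20; complex preformed 30 min RT, then compounds (top 110 uM) 30 min RT, beads 20 min dark.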
The depositor's hits bear a star; ? = inconclusive; · = no result shown; ! = a repeat was not active; [ ] = remark or other dose. Calls follow the shape of the dose curve; as a rule, active = well fitted curve in the direction sought with a large enough effect; inconclusive = small, poorly fitted or top-dose-only effect, or another doubt; inactive = no such curve, though single readings can be large; an effect the other way counts as inactive or inconclusive. Potency is read from the fitted curve at half-maximal effect.

SMILES	JMJD2A Tudor	G9a inh	L3MBTL1 block	GLS inh	HP1b chromo inh	BAZ2B block
O=C(CNC(=O)c1cccc(Cl)c1)OC(C(=O)Nc1cc(C(F)(F)F)ccc1Cl)c1ccccc1 (stereo not given)	-21%	·	·	·	·	·
CCc1ccc(NC(=O)CSc2nc(NS(=O)(=O)c3ccccc3)cc(=O)[nH]2)cc1	-14%	?	?	-15%	41%	50µM*
COc1ccc(C2C(C#N)=C(N)OC3=C2C(=O)CC(C)(C)C3)cc1OC (stereo not given)	-21%	3%	-9%	8%	-12%	-25%
CCOC(=O)c1ccc(NS(=O)(=O)c2ccc3[nH]c(=O)[nH]c3c2)cc1	-17%	11µM*	-11%	9%	-26%	0%
COc1ccccc1NC(=O)C(=O)NNC(=O)c1ccco1	?	8.9µM*	4%	23%	16%	?
O=C(Cc1ccc(Br)cc1)Nc1ccc(S(=O)(=O)NCC2CCCO2)cc1 (stereo not given)	22µM*	7%[12.7 µM]	0%	0%	-11%	-17%
CCOC(=O)CSc1nc2ccccc2c(=O)n1-c1cccc(C)c1	-7%	-1%[59 µM]	·	0%	33%	3%
O=C(C1=C(O)C(=O)N(CCN2CCOCC2)C1c1cccc(O)c1)c1cc2ccccc2o1 (stereo not given)	?	50µM*	·	2%	2%	?
COc1cccc(CNC(=O)CCc2c(C)c3cc4c(C)coc4cc3oc2=O)c1	-23%	-8%[59 µM]	·	8%	18%	2%
CCC1=NN2C(=N)/C(=C\c3ccc(OCCOc4ccccc4OC)cc3)C(=O)N=C2S1	-7%	-10%	1%	4%	16%	-33%
CN(C)CCNC(=O)/C(=C/c1ccc(-c2ccc(Cl)cc2)o1)NC(=O)c1ccccc1	-33%	?	-1%	7%	-8%	-32%
Cc1ccc(-c2nsc(SCC(=O)NCC3CCCO3)n2)cc1 (stereo not given)	-1%	-32%	·	6%	22%	·
Cc1cc(COc2ccccc2O)on1	2%	71µM*	·	14%	47%	6%
COc1cc(/C=N/Nc2nc3ccccc3[nH]2)ccc1O	-29%	-2%[59 µM]	-13%	12%	9%	?
COc1ccc(Cl)cc1NC(=O)Cn1cc(C(=O)c2ccncc2)c(=O)c2cc(C)ccc21	-20%	8%[59 µM]	·	-11%	11%[57 µM]	0%
O=C1C2C3C=CC(C3)C2C(=O)N1c1ncn[nH]1 (stereo not given)	50µM*	?	-4%	-2%	?	?
Cc1cc(=O)[nH]c(N/N=C/c2c(C)nn(-c3ccccc3)c2C)n1	-11%	25µM*	0%	9%	16%	-23%
COc1cc(NC(=O)N2CCC(CN3CCCC3)CC2)cc(OC)c1OC	-17%	-6%[59 µM]	·	10%	-6%	-14%
O=C1CS(=O)(=O)N(Cc2cccc(F)c2)c2ccc(Br)cc21	-24%	-7%[2.33 µM]	-1%	27%	49%	-23%
Cc1nc2sc(C(=O)N(C)c3ccccc3)c(NC(=O)c3ccccc3Cl)c2c(C)c1C	-2%	8%[59 µM]	·	-3%	15%	-8%
CC(C)Cn1c(=O)c2sccc2n2c(CCCC(=O)NCCc3ccc(Cl)cc3)nnc12	-8%	-30%[59 µM]	·	-10%	26%	?
COc1ccccc1NC(=O)CCS(=O)(=O)c1ccccc1	-1%	-8%	5%	-16%	44%	-15%
O=C(NCc1cccnc1)c1ccc(Cl)c(S(=O)(=O)N2CCCCCC2)c1	25µM*	-1%	1%	43%	5%	-9%
CCn1c(=O)cc(SCC(=O)NCc2ccccc2OC)c2ccccc21	-4%	8%[59 µM]	·	-6%	55%	-2%[57.1 µM]
O=C(CSc1nnc(CNC(=O)c2ccccc2)n1-c1cccc(Cl)c1)Nc1ccccc1F	-25%	19%[59 µM]	·	-5%	70%	23%
SMILES	JMJD2A Tudor	G9a inh	L3MBTL1 block	GLS inh	HP1b chromo inh	BAZ2B block
c1ccc(-c2cn3nc4c(nc3n2)CCCC4)cc1	17%	50µM*	·	-3%	67%	6%
c1coc(C2OCC3(CO2)COC(c2ccco2)OC3)c1 (stereo not given)	-21%	5%	·	-7%	18%	-2%
O=C(CCn1c(=O)c2ccccc2n(Cc2cccc(F)c2)c1=O)NCc1ccc2c(c1)OCO2	1%	6%[59 µM]	·	6%	20%	-1%
COc1cc(OC)cc(C(=O)NCCNC(=O)c2ccco2)c1	-8%	-3%[59 µM]	0%[11.4 µM]	-1%	27%	-1%
COCCOC(=O)C1=C(C)NC(=O)NC1c1ccco1 (stereo not given)	-14%	·	-30%	-4%	0%	?
Cc1cccc(-c2nsc(SCC(=O)Nc3ccc4c(c3)OCO4)n2)c1	-11%	-77%	9%	-6%	16%	1%
COc1ccc(N2CCN(C(=O)CN(C)S(=O)(=O)c3cccs3)CC2)cc1	-12%	50µM*!	·	2%	13%	-5%
O=C(CN1CCOCC1)NNC(=O)c1ccc([N+](=O)[O-])cc1	4%	50µM*	·	10%	6%[57 µM]	-19%
Cc1c(Cl)cccc1NC(=O)CSc1ncccc1C(=O)Oc1ccccc1Cl	-2%	-4%[59 µM]	·	9%	21%	1%
CC1(C)CC(=O)c2cc(N=C/C(C(=O)c3ccccc3)=C(\O)c3ccccc3)c(=O)oc2C1	?	25µM*	19%	6%	36%	-28%
CCCCOc1ccc(NC(=O)CN2CCN(CC)CC2)cc1	0.79µM*	11µM*	-1%	0%	?	56µM*
COc1ccccc1CNC(=O)CCC1N=C2c3ccccc3N=C(SCC(N)=O)N2C1=O (stereo not given)	-15%	20%[59 µM]	·	-7%	-5%	-2%
CN(C)S(=O)(=O)c1ccc(Cl)c(NC(=O)COC(=O)/C=C/c2ccco2)c1	-20%	?	-20%	6%	14%	56µM*
Cc1cccc(NC(=O)c2ccc(-c3nc(CSc4ccccc4)c(C)o3)cc2)c1C	-19%	-7%[59 µM]	·	-1%	27%	-10%
O=c1c2ccccc2cnn1Cc1n[nH]c(=S)n1-c1ccc(F)cc1	6.3µM*	7.9µM*	5%	0%	29%	-18%
O=C(Oc1c(Br)cc(C(=S)N2CCOCC2)cc1Br)c1ccc(Cl)cc1	?	·	-21%	-16%	?	?
CC(=O)Nc1ccc(NC(=O)C(C)OC(=O)c2cccc(S(=O)(=O)N3CCCCC3)c2)cc1 (stereo not given)	-8%	?	·	6%	23%	-11%
COc1cc(C(C)=NNC(=O)c2ccncc2)ccc1O	32µM*	·	·	-27%	6%	·
O=C(COC(=O)c1ccc(Cl)c([N+](=O)[O-])c1)Nc1ccccc1OC(F)F	2%	1.6µM*	-10%	0%	19%	0%
CCc1oc(C(=O)O)cc1CN(CC)CC	32µM*	-27%[59 µM]	·	0%	-2%	-19%
CC(=O)N1CCN(C(=S)c2ccc(-c3ccc(Cl)cc3)o2)CC1	?	4µM*	-14%	-4%	-68%	-6%
Nc1ccccc1Nc1ccccc1	45µM*	·	-3%	1%	?	45µM*
COc1cccc(-c2nc(S(=O)(=O)c3ccc(C)cc3)c(N3CCCCCC3)o2)c1	-22%	-41%[59 µM]	·	-1%	-15%	?
